Experimental findings from PMC4336329 (PLoS ONE, 2015) are described below.

The structures appear in SMILES notation. Out of some 310,000 compounds screened, about 14,000 (4.5%) showed an effect of 50% or more. The effect is printed as a negative number. What follows is part of a selection rich in strong results, with near analogues and random picks from the rest.
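Further: peak tail current of the secondary pulse compared with the same well before compound.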

Sequence of human ether-à-go-go-related gene (hERG) potassium channel (Q12809 whole entry, looked up): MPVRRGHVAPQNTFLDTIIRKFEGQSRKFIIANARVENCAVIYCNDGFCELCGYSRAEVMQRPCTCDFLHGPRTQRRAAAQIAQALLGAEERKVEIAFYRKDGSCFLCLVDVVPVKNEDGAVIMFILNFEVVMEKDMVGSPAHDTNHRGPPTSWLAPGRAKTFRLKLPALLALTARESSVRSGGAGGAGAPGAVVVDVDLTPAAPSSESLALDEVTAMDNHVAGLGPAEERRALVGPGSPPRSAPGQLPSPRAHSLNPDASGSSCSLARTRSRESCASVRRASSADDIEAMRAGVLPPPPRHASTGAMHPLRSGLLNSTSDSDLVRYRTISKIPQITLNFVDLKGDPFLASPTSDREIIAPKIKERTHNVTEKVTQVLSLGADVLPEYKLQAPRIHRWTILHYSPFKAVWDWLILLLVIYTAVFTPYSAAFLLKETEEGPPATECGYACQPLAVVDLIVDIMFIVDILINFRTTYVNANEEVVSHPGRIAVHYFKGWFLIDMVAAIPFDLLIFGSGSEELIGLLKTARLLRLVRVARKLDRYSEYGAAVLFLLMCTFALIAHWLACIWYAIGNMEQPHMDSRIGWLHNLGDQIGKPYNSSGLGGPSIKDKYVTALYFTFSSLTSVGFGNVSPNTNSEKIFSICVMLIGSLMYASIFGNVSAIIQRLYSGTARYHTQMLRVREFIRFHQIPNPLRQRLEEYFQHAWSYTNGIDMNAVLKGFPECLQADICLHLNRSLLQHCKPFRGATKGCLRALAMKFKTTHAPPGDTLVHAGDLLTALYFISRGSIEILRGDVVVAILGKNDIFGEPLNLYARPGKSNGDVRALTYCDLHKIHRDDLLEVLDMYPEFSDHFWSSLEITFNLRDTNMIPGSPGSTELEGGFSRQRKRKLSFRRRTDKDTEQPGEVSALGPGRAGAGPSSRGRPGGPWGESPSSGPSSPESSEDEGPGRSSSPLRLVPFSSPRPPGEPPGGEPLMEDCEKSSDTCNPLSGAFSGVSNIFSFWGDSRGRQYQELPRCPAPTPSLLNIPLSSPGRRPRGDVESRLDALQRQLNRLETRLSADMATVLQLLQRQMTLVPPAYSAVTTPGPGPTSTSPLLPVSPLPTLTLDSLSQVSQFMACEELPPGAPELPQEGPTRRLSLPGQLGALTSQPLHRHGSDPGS

This assay has as its target human ether-à-go-go-related gene (hERG) potassium channel (human, UniProt Q12809). Nature of the assay: primary screen, population patch clamp on CHO cells stably expressing hERG; higher = less effect of the substance.
As for `O=C(NC1CCCN(Cc2ccc(Cl)cc2)C1)c1cccc(F)c1` (stereo not shown), the “hERG current change (%, negative = inhibition) at 10uM” value is -61.3%.

In the case of `CNc1nc(Sc2ccc(C)cc2)cc(C(F)(F)F)n1`, the “hERG current change (%, negative = inhibition) at 10uM” value was determined as 15.5%.

`S=c1[nH]c2cnccc2n1Cc1ccccc1`: the “hERG current change (%, negative = inhibition) at 10uM” value is 12.4%.

As for `COc1ccc(N2CCN(CC(=O)Nc3c(C)cc(C)cc3C)CC2)cc1`, the “hERG current change (%, negative = inhibition) at 10uM” value is listed as 0.738%.

`Cc1cc(OCC(=O)Nc2ccc(CN3CCOCC3)cc2)ccc1Cl`: the “hERG current change (%, negative = inhibition) at 10uM” value is listed as -51.8%.

As to `Cc1nnc(SCc2ccccc2)n1CC1CCCO1` (stereo not shown), the “hERG current change (%, negative = inhibition) at 10uM” value is given as 11.9%.

`O=C(COc1ccc([N+](=O)[O-])cc1)NCc1cccnc1`: the “hERG current change (%, negative = inhibition) at 10uM” value is -33.4%.

For the compound `O=C(NCc1ccccn1)Nc1ccc(Cl)cc1`, the “hERG current change (%, negative = inhibition) at 10uM” value amounted to 13.9%.

For the compound `CN1C(=O)NC(c2ccccc2Cl)C2=C1CC(C)(C)CC2=O` (stereo not shown), the “hERG current change (%, negative = inhibition) at 10uM” value is listed as 5.71%.

For the compound `Cc1ccc(C(=O)c2cn[nH]c2-c2ccccc2O)cc1`, the “hERG current change (%, negative = inhibition) at 10uM” value is on record as 14.4%.

Take `CCn1c(SCC(=O)Nc2ccccc2OC)nc2ccccc2c1=O`: the “hERG current change (%, negative = inhibition) at 10uM” value is -11.9%.

As for `COc1ccccc1NC(=S)N(Cc1ccco1)Cc1cc2ccc(C)c(C)c2[nH]c1=O`, the “hERG current change (%, negative = inhibition) at 10uM” value is -8.05%.

Turning to `Cc1cc(C(=O)OCC(=O)NC2CCS(=O)(=O)C2)c(C)n1-c1ccccc1` (stereo not shown), the “hERG current change (%, negative = inhibition) at 10uM” value is -6.8%.

In the case of `CCNC(=O)N1CCC(c2nc3ccccc3s2)CC1`, the “hERG current change (%, negative = inhibition) at 10uM” value was determined as 10.3%.

Take `CC(C)N(C)C(=O)CCc1nnc(CCc2c[nH]c3ccccc23)o1`: the “hERG current change (%, negative = inhibition) at 10uM” value was 6.75%.

For `O=C1CCCC2=C1C(c1cccs1)n1nc(SCc3ccc(C(=O)O)cc3)nc1N2` (stereo not shown), the “hERG current change (%, negative = inhibition) at 10uM” value is given as 2.81%.

For the compound `OC(CN1CCOCC1)c1ccc(F)cc1` (stereo not shown), the “hERG current change (%, negative = inhibition) at 10uM” value is 12.6%.

As for `COc1cccc2c1OCC(C(=O)Nc1nccs1)=C2`, the “hERG current change (%, negative = inhibition) at 10uM” value came out at -0.366%.

In the case of `CCc1ccc2oc(C(=O)N3CCN(C)CC3)cc(=O)c2c1`, the “hERG current change (%, negative = inhibition) at 10uM” value worked out at -32.4%.

With `COc1cccc(NC(=O)Cn2cc(C(=O)C3CC3)c3ccccc32)c1`, the “hERG current change (%, negative = inhibition) at 10uM” value worked out at 0.319%.

As for `Cc1ccc(C(=O)Nc2cccc(C(F)(F)F)c2)cc1Nc1ccccn1`, the “hERG current change (%, negative = inhibition) at 10uM” value is -67.4%.

On to `OC(COCC(F)(F)C(F)(F)C(F)(F)C(F)F)Cn1c2ccc(Cl)cc2c2cc(Cl)ccc21` (stereo not shown), for which the “hERG current change (%, negative = inhibition) at 10uM” value was -9.49%.

With `O=C(Nc1nc(-c2ccc(F)cc2)cs1)C1CCCO1` (stereo not shown), the “hERG current change (%, negative = inhibition) at 10uM” value was determined as -6.67%.

Turning to `CCOC(=O)C1CCCN(C2=NC(=O)/C(=C/c3ccc(N(C)C)cc3)S2)C1` (stereo not shown), the “hERG current change (%, negative = inhibition) at 10uM” value is given as -24.9%.

As to `CC(O)c1ccc2c(c1)OCCOCCN(C)CCOCCO2` (stereo not shown), the “hERG current change (%, negative = inhibition) at 10uM” value is reported as -1.64%.

Consider `COc1ccc(S(=O)(=O)N2CCCOC2CNC(=O)C(=O)NC2CCCC2)cc1` (stereo not shown), for which the “hERG current change (%, negative = inhibition) at 10uM” value was 4.51%.

Regarding `COc1ccccc1N1CCN(C(=O)c2cc(=O)c3cc(C)ccc3o2)CC1`, the “hERG current change (%, negative = inhibition) at 10uM” value was -50.7%.

`CCOC(=O)c1c(CSc2ccccc2)n(C)c2cc(Br)c(O)c(CN(C)C)c12`: the “hERG current change (%, negative = inhibition) at 10uM” value is reported as -68.5%.

For the compound `Cc1cc(Cl)c2oc(C(=O)N3CCC(O)(c4ccccc4)CC3)c(C)c2c1`, the “hERG current change (%, negative = inhibition) at 10uM” value is recorded as 8.87%.

`CCOc1ccc(NC(=O)CN2CCN(CC(=O)c3ccc(OC)c(OC)c3)CC2)cc1`: the “hERG current change (%, negative = inhibition) at 10uM” value is -84.4%.

For `CCN1CCN(C(=O)Nc2cc(Cl)ccc2OC)CC1`, the “hERG current change (%, negative = inhibition) at 10uM” value is given as 2.98%.

With `CC(C)N(Cc1ccccc1)C(=O)C1CCCN(c2ncnc3c2nc2n3CCCCC2)C1` (stereo not shown), the “hERG current change (%, negative = inhibition) at 10uM” value is -44.3%.

On to `CN(CCC(=O)Nc1cc(S(=O)(=O)N(C)C)ccc1Cl)CC(=O)Nc1ccc(F)cc1`, for which the “hERG current change (%, negative = inhibition) at 10uM” value was -50.1%.

Take `CCOC(=O)N1CCN(c2c(N3CCN(C(=O)OCC)CC3)c(=O)c2=O)CC1`: the “hERG current change (%, negative = inhibition) at 10uM” value is reported as -29.1%.

Turning to `Br.C=CCn1c(=N)n(CC(=O)OCC)c2ccccc21`, the “hERG current change (%, negative = inhibition) at 10uM” value was determined as 5.36%.

As for `COc1ccccc1N1CCN(C(=O)c2cc(C(=O)N3CCN(c4ccccc4OC)CC3)cc([N+](=O)[O-])c2)CC1`, the “hERG current change (%, negative = inhibition) at 10uM” value is given as -0.436%.

In the case of `COc1c(C)cc(C(=O)C2CCCN(S(=O)(=O)N(C)C)C2)cc1C` (stereo not shown), the “hERG current change (%, negative = inhibition) at 10uM” value is -66.5%.

As to `OC(CN1CCN(c2cccc(Cl)c2)CC1)c1ccc(F)cc1` (stereo not shown), the “hERG current change (%, negative = inhibition) at 10uM” value was -47.2%.

Regarding `Cc1cc(C(=O)N/N=C/c2c(C)nn(-c3ccccc3)c2C)c(C)o1`, the “hERG current change (%, negative = inhibition) at 10uM” value is 3.8%.

In the case of `C=CCc1ccc(OCCCCNC(C)CC)c(OC)c1.O=C(O)C(=O)O` (stereo not shown), the “hERG current change (%, negative = inhibition) at 10uM” value is recorded as -39.3%.

For the compound `Cc1ccccc1Cn1c(=O)n(Cc2ccco2)c(=O)c2ccccc21`, the “hERG current change (%, negative = inhibition) at 10uM” value came to 2.24%.

As to `N#CC1(NC(=O)CSc2nc3ccc([N+](=O)[O-])cc3s2)CCCCC1`, the “hERG current change (%, negative = inhibition) at 10uM” value is reported as -69.5%.

As for `CN1CC(C(=O)c2ccc(F)cc2)C(c2c(F)cccc2Cl)C1` (stereo not shown), the “hERG current change (%, negative = inhibition) at 10uM” value is given as -65.7%.
